PubChem BioAssay (Tox21)
Inconclusive results are not listed. Activity calls are given as the source filed them. Unless noted, the call rests on the fitted dose curve; in most records, active means well fitted curve in the direction sought with a large enough effect in the repeat runs; inconclusive means weak or mixed curves; inactive means no such curve, though single readings can be large; an effect the other way counts as inactive or inconclusive.

How the values were obtained:
[1] = target: Peroxisome proliferator-activated receptor delta (Homo sapiens) (UniProt Q03181); assay: qHTS assay to identify small molecule agonists of the peroxisome proliferator-activated receptor delta (PPARd) signaling pathway (AID 743212; calls by dose curve;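 further: HEK293H cells with PPARd UAS beta-lactamase reporter GeneBLAzer system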); details: HEK293H PPARd-UAS-bla, beta-lactamase FRET ratio, 17 h; series mostly up to 62.6 µM
Sequence of Peroxisome proliferator-activated receptor delta (Homo sapiens) (Q03181 whole entry, looked up): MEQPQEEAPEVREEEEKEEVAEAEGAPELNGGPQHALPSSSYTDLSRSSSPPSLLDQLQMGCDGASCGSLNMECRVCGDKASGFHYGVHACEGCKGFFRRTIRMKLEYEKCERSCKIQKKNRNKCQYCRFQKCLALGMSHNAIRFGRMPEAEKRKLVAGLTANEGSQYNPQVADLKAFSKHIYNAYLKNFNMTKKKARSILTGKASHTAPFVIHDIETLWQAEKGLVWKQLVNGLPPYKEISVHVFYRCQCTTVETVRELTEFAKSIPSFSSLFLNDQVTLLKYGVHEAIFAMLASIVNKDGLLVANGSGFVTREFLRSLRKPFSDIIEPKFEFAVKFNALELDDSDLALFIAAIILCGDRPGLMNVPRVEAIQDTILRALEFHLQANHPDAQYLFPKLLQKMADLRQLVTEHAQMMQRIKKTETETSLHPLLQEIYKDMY
Procedure, shortened: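 Beta-lactamase reporter readout: a ratiometric FRET signal from the LiveBLAzer substrate after 2 h at room temperature. Compound exposure at 37 °C in PPARδ-bla HEK293H cells driven by an upstream activator sequence.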

[2] = qHTS assay to identify small molecule antagonists of the peroxisome proliferator-activated receptor delta (PPARd) signaling pathway - cell viability counter screen (AID 743213); details: PPARd-bla HEK293H viability, CellTiter-Glo luminescence, 17 h; series mostly up to 62 µM; further: nearly all actives have a fitted effect of over 50% in size
Procedure, shortened: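 CellTiter-Glo was added to PPARd-bla HEK293H wells following 17 h compound treatment in the presence of 300 nM L165041. Luminescence was recorded after 30 min at room temperature.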

[3] = target: Peroxisome proliferator-activated receptor delta (Homo sapiens) (UniProt Q03181); assay: qHTS assay to identify small molecule antagonists of the peroxisome proliferator-activated receptor delta (PPARd) signaling pathway (AID 743215; active means well fitted inhibition curve with a large enough effect in the signal ratio in the repeat runs, not every such curve was filed as active; the % refers to the signal ratio;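 further: cells stimulated with agonist L165041 at 300 nM final during compound exposure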); details: HEK293H PPARd-UAS-bla, beta-lactamase FRET ratio, antagonist, 17 h; series mostly up to 62 µM
Procedure, shortened: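 Here, a reporter line (HEK293H, beta-lactamase under a UAS) measures PPARd signaling. Compounds are tested against agonist L165041 at 300 nM final concentration over 17 h at 37 C, with fluorescence read after substrate.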

[4] = target: Bile acid receptor (Homo sapiens) (UniProt Q96RI1); assay: qHTS assay to identify small molecule antagonists of the farnesoid-X-receptor (FXR) signaling pathway (AID 743217; active means well fitted inhibition curve with a large enough effect in the signal ratio in the repeat runs, not every such curve was filed as active; the % refers to the signal ratio); details: HEK293T FXR-UAS-bla, beta-lactamase ratio, CDCA-stimulated, 16 h; series mostly up to 62.6 µM
Sequence of Bile acid receptor (Homo sapiens) (Q96RI1 whole entry, looked up): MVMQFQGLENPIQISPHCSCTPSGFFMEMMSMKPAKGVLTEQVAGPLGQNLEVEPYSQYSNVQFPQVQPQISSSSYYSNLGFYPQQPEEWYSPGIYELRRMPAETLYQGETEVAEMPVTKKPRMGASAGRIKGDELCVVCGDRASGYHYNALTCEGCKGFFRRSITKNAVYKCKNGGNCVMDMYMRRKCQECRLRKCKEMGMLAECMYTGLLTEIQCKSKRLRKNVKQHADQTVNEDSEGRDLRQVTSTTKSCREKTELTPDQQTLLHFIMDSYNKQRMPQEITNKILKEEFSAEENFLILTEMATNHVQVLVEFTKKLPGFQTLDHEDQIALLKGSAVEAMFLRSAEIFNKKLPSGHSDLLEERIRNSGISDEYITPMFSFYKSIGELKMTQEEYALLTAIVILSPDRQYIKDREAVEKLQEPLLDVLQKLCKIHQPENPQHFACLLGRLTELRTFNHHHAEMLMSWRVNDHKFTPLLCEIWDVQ
Procedure, shortened: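 Test compounds are pin-transferred onto FXR-bla HEK 293T cells, then chenodeoxycholic acid is added at 50 uM final. After 16 h at 37 °C, LiveBLAzer B/G substrate is applied for 2 h at room temperature and fluorescence read.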

[5] = qHTS assay to identify small molecule agonists of the farnesoid-X-receptor (FXR) signaling pathway - cell viability counter screen (AID 743218); details: FXR-bla HEK293T viability, CellTiter-Glo luminescence, 16 h; series mostly up to 62.6 µM; further: nearly all actives have a fitted effect of over 45% in size
Procedure, shortened: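 Quantitative HTS counter screen measuring ATP-based viability via CellTiter-Glo luminescence in HEK 293T cells carrying a UAS-driven beta-lactamase reporter, after 16 h compound exposure at 37 C.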

[6] = target: Bile acid receptor (Homo sapiens) (UniProt Q96RI1); assay: qHTS assay to identify small molecule agonists of the farnesoid-X-receptor (FXR) signaling pathway (AID 743220; active means well fitted activation curve with a large enough effect in the signal ratio in the repeat runs, not every such curve was filed as active; the % refers to the signal ratio); details: HEK293T FXR-UAS-bla, beta-lactamase FRET ratio, 16 h; series mostly up to 62.6 µM
Procedure, shortened: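 FXR-UAS-bla HEK 293T cells carrying a UAS-driven beta-lactamase reporter were plated for 5 h at 37C/5% CO2, then exposed to DMSO-dissolved Tox21 10K compounds for 16 h at 37C. A LiveBLAzer B/G FRET substrate was loaded for 2 h at room temperature before fluorescence reading.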

[7] = qHTS assay to identify small molecule antagonists of the farnesoid-X-receptor (FXR) signaling pathway - cell viability counter screen (AID 743221; active means well fitted cell-killing curve with a large enough effect in the repeat runs, not every such curve was filed as active; further: nearly all actives have a fitted effect of over 50% in size); details: FXR-bla HEK293T viability, CellTiter-Glo luminescence, 16 h; series mostly up to 62.6 µM
Procedure, shortened: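 Cytotoxicity is taken from ATP luminescence (CellTiter-Glo, 30 min, room temperature) in FXR-bla HEK 293T cells previously incubated 16 h at 37 C with compound and chenodeoxycholic acid at 50 uM final.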

[8] = target: Vitamin D3 receptor (Homo sapiens) (UniProt P11473); assay: qHTS assay to identify small molecule agonists of the vitamin D receptor (VDR) signaling pathway (AID 743222; calls by dose curve); details: HEK293T VDR-UAS-bla, beta-lactamase FRET ratio, 16 h; series mostly up to 63.5 µM
Sequence of Vitamin D3 receptor (Homo sapiens) (P11473 whole entry, looked up): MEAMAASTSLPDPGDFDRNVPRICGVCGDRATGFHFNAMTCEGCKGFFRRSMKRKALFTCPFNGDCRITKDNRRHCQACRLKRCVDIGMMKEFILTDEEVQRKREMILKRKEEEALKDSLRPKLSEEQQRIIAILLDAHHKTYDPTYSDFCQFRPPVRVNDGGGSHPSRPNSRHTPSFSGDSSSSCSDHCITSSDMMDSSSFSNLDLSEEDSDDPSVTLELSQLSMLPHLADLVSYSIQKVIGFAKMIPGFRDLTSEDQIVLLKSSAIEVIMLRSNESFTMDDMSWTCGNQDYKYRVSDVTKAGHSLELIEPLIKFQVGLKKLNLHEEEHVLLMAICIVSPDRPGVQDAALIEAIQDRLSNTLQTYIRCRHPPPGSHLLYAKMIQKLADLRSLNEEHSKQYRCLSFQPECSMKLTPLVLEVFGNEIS
Procedure, shortened: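 Tox21 cell reporter format: VDR-bla line, 16 h compound exposure in 5% CO2 at 37C, then fluorescence intensity after 2 h with LiveBLAzer B/G FRET substrate.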

[9] = qHTS assay to identify small molecule agonists of the vitamin D receptor (VDR) signaling pathway - cell viability counter screen (AID 743224); details: VDR-bla HEK293T viability, CellTiter-Glo luminescence, 16 h; series mostly up to 62.6 µM; further: nearly all actives have a fitted effect of over 50% in size
Procedure, shortened: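 CellTiter-Glo viability readout on VDR-bla cells, measured after 16 h of compound treatment at 37C in the same wells.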

[10] = target: Vitamin D3 receptor (Homo sapiens) (UniProt P11473); assay: qHTS assay to identify small molecule antagonists of the vitamin D receptor (VDR) signaling pathway (AID 743223; active means well fitted inhibition curve with a large enough effect in the signal ratio in the repeat runs, not every such curve was filed as active; the % refers to the signal ratio); details: VDR-UAS-bla HEK293T, beta-lactamase FRET ratio, 16 h; series mostly up to 61 µM
Procedure, shortened: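 Quantitative HTS in VDR-bla reporter cells stimulated with 1alpha,25-dihydroxyvitamin D3, 3 nM final. Compound exposure 16 h, 37C, 5% CO2. Read-out: beta-lactamase FRET substrate fluorescence, 2 h RT.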
On the % scale 0 is the no-effect control and ±100 the full control effect.

C=C(C)C(=O)OCCOC1CC2CC1C1C=CCC21 (centres undefined)
inactive: outcome [1] | outcome [2] | outcome [3] | outcome [4] | outcome [5] | outcome [6] | outcome [7] | outcome [8] | outcome [9]

CC1(C)CC(N)CC(C)(C)N1
inactive: outcome [1] | outcome [2] | outcome [3] | outcome [4] | outcome [5] | outcome [6] | outcome [7] | outcome [8] | outcome [9]

O=S(=O)(O)c1ccc(Cl)cc1
inactive: outcome [1] | outcome [2] | outcome [3] | outcome [4] | outcome [5] | outcome [6] | outcome [7] | outcome [8] | outcome [10] | outcome [9]

C=CCON/C(CCC)=C1\C(=O)CC(C)(C)C(C(=O)OC)=C1O
inactive: outcome [1] | outcome [2] | outcome [3] | outcome [4] | outcome [5] | outcome [7] | outcome [8] | outcome [10] | outcome [9]

CCCCCCCCCCCCCCCC/C=C/C1CC(=O)OC1=O (centres undefined)
inactive: outcome [1] | outcome [2] | outcome [3] | outcome [4] | outcome [5] | outcome [6] | outcome [7] | outcome [8] | outcome [9]

C[C@@H]1CC[C@@]2(OC1)O[C@H]1C[C@H]3[C@@H]4CC[C@H]5C[C@@H](O)CC[C@]5(C)[C@H]4CC(=O)[C@]3(C)[C@H]1[C@@H]2C
inactive: activation [1] 0.168% [at 5.95 µM] | viability change, negative = cytotoxic [2] 11.9% [at 6.26 µM] | ratio activity, negative = inhibition [3] 2.62% [at 6.26 µM] | activity change, negative = inhibition [4] 10.4% [at 5.95 µM] | viability change, negative = cytotoxic [5] 12.5% [at 5.95 µM] | activation [6] 2.31% [at 5.95 µM] | activity change, negative = cytotoxicity [7] 4.76% [at 5.95 µM] | activity change, negative = cytotoxicity [9] 4.49% [at 5.95 µM]

OCCC(F)(F)C(F)(F)C(F)(F)C(F)(F)C(F)(F)C(F)(F)F
inactive: outcome [1] | outcome [2] | outcome [3] | outcome [4] | outcome [5] | outcome [6] | outcome [7] | outcome [9]

CCOCCOCCOC(C)=O
inactive: outcome [1] | outcome [2] | outcome [3] | outcome [4] | outcome [5] | outcome [6] | outcome [7] | outcome [8] | outcome [9]

O=C(O)CCC(=O)Nc1ccc(S(=O)(=O)Nc2nccs2)cc1
inactive: outcome [1] | outcome [2] | outcome [3] | outcome [4] | outcome [5] | outcome [7] | outcome [8] | outcome [10] | outcome [9]

Cc1ccccc1C#N
inactive: outcome [1] | outcome [2] | outcome [3] | outcome [4] | outcome [5] | outcome [6] | outcome [7] | outcome [8] | outcome [10] | outcome [9]

C/C(=N\O)c1ccc(OCC(=O)N2CCCCC2)cc1
inactive: outcome [1] | outcome [2] | outcome [3] | outcome [4] | outcome [5] | outcome [6] | outcome [7] | outcome [9]

CCCCC(O)/C=C(C)/C=C/C=C/C(=O)N1CCCC1=O (centres undefined)
inactive: outcome [1] | outcome [2] | outcome [3] | outcome [4] | outcome [5] | outcome [6] | outcome [7] | outcome [8] | outcome [10] | outcome [9]

CCCCCCCCCCCBr
inactive: outcome [1] | outcome [2] | outcome [3] | outcome [4] | outcome [5] | outcome [6] | outcome [7] | outcome [8] | outcome [10] | outcome [9]

CCCc1ncc(C(=O)O)s1
inactive: outcome [1] | outcome [2] | outcome [3] | outcome [4] | outcome [5] | outcome [6] | outcome [7] | outcome [8] | outcome [10] | outcome [9]

CCCCc1ccc(Cl)cc1
inactive: outcome [1] | outcome [2] | outcome [3] | outcome [4] | outcome [5] | outcome [6] | outcome [7] | outcome [8] | outcome [9]

COC(=O)c1cc(Cl)c(NC(C)=O)cc1OC
inactive: outcome [1] | outcome [2] | outcome [3] | outcome [4] | outcome [5] | outcome [6] | outcome [7] | outcome [8] | outcome [10] | outcome [9]

Cc1cc(O)c(Cl)cc1C
inactive: outcome [1] | outcome [2] | outcome [3] | outcome [4] | outcome [5] | outcome [6] | outcome [7] | outcome [8] | outcome [10] | outcome [9]

CC1(C)C(=O)C(C)(C)C1=O
inactive: outcome [1] | outcome [2] | outcome [3] | outcome [4] | outcome [5] | outcome [6] | outcome [7] | outcome [8] | outcome [10] | outcome [9]

CN(C)c1cc(NC(=O)CNC(C)(C)C)c(O)c2c1C[C@H]1C[C@H]3[C@H](N(C)C)C(=O)C(C(N)=O)=C(O)[C@@]3(O)C(=O)C1=C2O
inactive: outcome [1] | outcome [2] | outcome [3] | outcome [4] | outcome [5] | outcome [6] | outcome [7] | outcome [8] | outcome [10] | outcome [9]

Cc1cc(C)c(C)c(C)c1
inactive: outcome [1] | outcome [2] | outcome [3] | outcome [4] | outcome [5] | outcome [6] | outcome [7] | outcome [8] | outcome [10] | outcome [9]

O=C(O)/C=C(\CC(=O)O)C(=O)O
inactive: outcome [1] | outcome [2] | outcome [3] | outcome [4] | outcome [5] | outcome [6] | outcome [7] | outcome [8] | outcome [10]

CC/C=C\CCOC(=O)c1ccccc1
inactive: outcome [1] | outcome [2] | outcome [3] | outcome [4] | outcome [5] | outcome [6] | outcome [7] | outcome [10] | outcome [9]

CCN(CC)CC(=O)Oc1ccc(NC(C)=O)cc1
inactive: outcome [1] | outcome [2] | outcome [3] | outcome [4] | outcome [5] | outcome [6] | outcome [7] | outcome [8] | outcome [9]

CC(C)C[P+](C)(CC(C)C)CC(C)C
inactive: outcome [1] | outcome [2] | outcome [3] | outcome [4] | outcome [5] | outcome [6] | outcome [7] | outcome [8] | outcome [10] | outcome [9]
